# Laboratory results: PubChem BioAssay (EPA / NIEHS)
# Active and inactive are the calls of the source. Rule for the calls: active = hit-call score of the fitted dose curve at least 0.9, where 1 is the maximum; inactive = score below 0.9.
# Target: Hypoxia-inducible factor 1-alpha (Homo sapiens) (UniProt Q16665)
# Assay: ATG_HIF1a_CIS: Attagene CIS-FACTORIAL HepG2 Assay for human Hypoxia Inducible Factor 1 (HIF1A) (AID 2282951)
# Conditions: HepG2 Attagene cis-factorial HIF1a reporter transcription; actives raise or lower the signal
# Procedure, shortened: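 HepG2 cells transiently transfected with multiplexed cis-promoter reporter units; reporter mRNA read 24 h after dosing by RT-PCR, 6-FAM primer-extension labelling, HpaI digestion and capillary electrophoresis. Bidirectional fit versus DMSO baseline.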
# Chain of Hypoxia-inducible factor 1-alpha (Homo sapiens) (Q16665 whole entry, looked up): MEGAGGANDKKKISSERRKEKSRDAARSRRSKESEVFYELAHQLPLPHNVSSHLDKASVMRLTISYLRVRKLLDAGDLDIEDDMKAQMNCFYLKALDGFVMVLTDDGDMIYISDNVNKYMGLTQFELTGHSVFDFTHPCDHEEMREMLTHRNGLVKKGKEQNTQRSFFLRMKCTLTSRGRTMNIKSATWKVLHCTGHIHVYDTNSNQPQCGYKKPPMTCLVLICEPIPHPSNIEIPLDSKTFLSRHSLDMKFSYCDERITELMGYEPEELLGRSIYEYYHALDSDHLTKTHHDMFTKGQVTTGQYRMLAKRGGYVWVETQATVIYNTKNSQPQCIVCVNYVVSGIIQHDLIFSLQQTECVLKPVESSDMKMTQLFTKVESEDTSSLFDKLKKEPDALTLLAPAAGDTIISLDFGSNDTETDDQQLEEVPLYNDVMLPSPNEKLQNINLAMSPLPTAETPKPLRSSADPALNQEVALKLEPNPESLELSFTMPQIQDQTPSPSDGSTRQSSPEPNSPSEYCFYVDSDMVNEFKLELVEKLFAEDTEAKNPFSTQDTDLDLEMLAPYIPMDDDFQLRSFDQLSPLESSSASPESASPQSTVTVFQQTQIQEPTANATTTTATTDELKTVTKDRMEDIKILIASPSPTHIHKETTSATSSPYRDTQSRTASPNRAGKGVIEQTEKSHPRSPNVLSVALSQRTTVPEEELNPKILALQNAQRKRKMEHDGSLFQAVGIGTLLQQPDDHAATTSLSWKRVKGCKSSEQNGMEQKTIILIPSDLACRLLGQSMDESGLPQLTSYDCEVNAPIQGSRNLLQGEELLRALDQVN
SMILES,outcome,AC50
C=CC(C)(C)C,inactive,
CCCCCCCCCCCCCOP(=O)(O)O,inactive,
CC(C)=CCC[C@H](C)CCO,inactive,
CCCCC(CC)COCC1CO1 (configuration not stated),inactive,
CC(=O)OCC(=O)[C@@]12N=C(C)O[C@@H]1C[C@H]1[C@@H]3CCC4=CC(=O)C=C[C@]4(C)[C@H]3[C@@H](O)C[C@@]12C,inactive,
CN1C(=O)N(C)C(O)C1O (configuration not stated),inactive,
COc1ccc2nc(N)sc2c1,inactive,
CCOCC(=O)O,inactive,
OC1CCCC1,inactive,
O=c1c2ccccc2oc2ccccc12,inactive,
Cc1ccc(C(C)c2ccc(C)c(C)c2)cc1C,,26.1 µM (active)
CC(C)CCCC(C)CC=O (configuration not stated),inactive,
CCCCCCCC/C=C\CCCCCCCC(=O)OCCO,inactive,
O=C1c2ccccc2C(=O)C1c1nc2ccccc2c(Br)c1O,,4.92 µM (active)
CCN(CC#N)c1cccc(C)c1,inactive,
COc1c2ccoc2cc2oc(=O)ccc12,inactive,

SMILES,outcome,AC50
O=c1[nH]nc(-c2ccc([N+](=O)[O-])o2)o1,inactive,
C=C[Si](OC(C)=O)(OC(C)=O)OC(C)=O,inactive,
COc1cc(NC(=O)CC(C)=O)c(OC)cc1Cl,inactive,
CCCNC(=O)NS(=O)(=O)c1ccc(Cl)cc1,inactive,
C=C(C)C(=O)OCCOc1ccccc1,inactive,
CC(C)(C)C(=O)CCc1ccc(Cl)cc1,inactive,
COC(=O)/C=C\C(=O)O,inactive,
[Cl][Nd]([Cl])[Cl],inactive,
NCCCN1CCN(CCCN)CC1,inactive,
CCCCC(CC)COC(=O)c1ccccc1O (configuration not stated),inactive,
COc1ccc(C(Cl)=C(c2ccc(OC)cc2)c2ccc(OC)cc2)cc1,inactive,
CCCOC(=O)CCCCC(=O)OCCC,inactive,
CCOC(=O)N1CCC(=C2c3ccc(Cl)cc3CCc3cccnc32)CC1,,7.91 µM (active)
CNC(=S)N(C)C,inactive,
Cc1ccc(C(C)(C)C)cc1,inactive,

# Target: Hepatocyte nuclear factor 6 (Homo sapiens) (UniProt Q9UBC0)
# Sequence (Q9UBC0 whole entry, looked up): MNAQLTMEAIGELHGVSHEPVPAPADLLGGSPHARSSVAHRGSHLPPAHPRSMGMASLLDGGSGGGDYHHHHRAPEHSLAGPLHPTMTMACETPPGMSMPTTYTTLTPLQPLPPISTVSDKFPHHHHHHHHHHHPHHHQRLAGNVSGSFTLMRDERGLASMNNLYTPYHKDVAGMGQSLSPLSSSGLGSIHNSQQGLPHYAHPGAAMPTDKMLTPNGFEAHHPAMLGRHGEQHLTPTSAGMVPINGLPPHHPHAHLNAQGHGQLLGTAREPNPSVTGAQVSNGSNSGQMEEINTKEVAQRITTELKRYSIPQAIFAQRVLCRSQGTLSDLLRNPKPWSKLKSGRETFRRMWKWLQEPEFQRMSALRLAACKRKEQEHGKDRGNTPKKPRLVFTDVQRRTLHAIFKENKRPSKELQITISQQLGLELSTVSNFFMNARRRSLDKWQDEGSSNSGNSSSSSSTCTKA
# Assay: ATG_HNF6_CIS: Attagene CIS-FACTORIAL HepG2 Assay for human Hepatocyte Nuclear Factor 6 (HNF6) (AID 2282952)
# Conditions: HepG2 Attagene cis-factorial HNF6 reporter transcription; actives raise or lower the signal
# Procedure, shortened: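 First, HepG2 cells were transfected with the multiplexed cis reporter library and dosed with chemical for 24 h. Next, RNA was reverse-transcribed, PCR-amplified and fluorescently labelled. Finally, HpaI-digested fragments were read by capillary electrophoresis.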
row,SMILES,outcome
1,CCCCCCCCCCCCCOP(=O)(O)O,inactive
2,CC(C)=CCC[C@H](C)CCO,inactive
3,NC(=O)OCC(COC(N)=O)c1ccccc1,inactive
4,CCCCC(CC)COCC1CO1 (configuration not stated),inactive
5,CC(=O)OCC(=O)[C@@]12N=C(C)O[C@@H]1C[C@H]1[C@@H]3CCC4=CC(=O)C=C[C@]4(C)[C@H]3[C@@H](O)C[C@@]12C,inactive
6,COc1ccc2nc(N)sc2c1,inactive
7,CCOCC(=O)O,inactive
8,Nc1ncn([C@@H]2O[C@H](CO)[C@@H](O)[C@H]2O)c(=O)n1,inactive
9,OC1CCCC1,inactive
10,CC(C)CCCC(C)CC=O (configuration not stated),inactive
11,CC(=O)NS(=O)(=O)c1ccc(N)cc1,inactive
12,CCCCCCCC/C=C\CCCCCCCC(=O)OCCO,inactive
13,O=C1c2ccccc2C(=O)C1c1nc2ccccc2c(Br)c1O,inactive
14,C[C@]12CCC(=O)C=C1CC[C@@H]1[C@@H]2C(=O)C[C@@]2(C)[C@H]1CC[C@]2(O)C(=O)CO,inactive
15,CCN(CC#N)c1cccc(C)c1,inactive
16,CC1(C)S[C@@H]2[C@H](NC(=O)COc3ccccc3)C(=O)N2[C@H]1C(=O)O,inactive

row,SMILES,outcome
1,COc1c2ccoc2cc2oc(=O)ccc12,inactive
2,O=c1[nH]nc(-c2ccc([N+](=O)[O-])o2)o1,inactive
3,C=C[Si](OC(C)=O)(OC(C)=O)OC(C)=O,inactive
4,COc1cc(NC(=O)CC(C)=O)c(OC)cc1Cl,inactive
5,O=C(O)CCCC[C@@H]1SC[C@@H]2NC(=O)N[C@@H]21,inactive
6,CCCNC(=O)NS(=O)(=O)c1ccc(Cl)cc1,inactive
7,C=C(C)C(=O)OCCOc1ccccc1,inactive
8,CC(C)(C)C(=O)CCc1ccc(Cl)cc1,inactive
9,COC(=O)/C=C\C(=O)O,inactive
10,NCCCN1CCN(CCCN)CC1,inactive
11,CCCCC(CC)COC(=O)c1ccccc1O (configuration not stated),inactive
12,CCCOC(=O)CCCCC(=O)OCCC,inactive
13,CCOC(=O)N1CCC(=C2c3ccc(Cl)cc3CCc3cccnc32)CC1,inactive
14,CNC(=S)N(C)C,inactive
15,Cc1ccc(C(C)(C)C)cc1,inactive
